Measured values reported in the supplement of paper PMC7411054.
Where a name gives a salt, the structure may show the parent alone.

What was measured:
Details in all cases: treatment time: 24 h
A549-ACTB-RAB5A [1] = experiment: phenotypically active (imaging signature differs from DMSO and reproducible) at any of 0.3-9 uM (binary (1 = active, 0 = inactive)); higher = active
In short: (§1)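 Four wells per concentration (0.3, 1, 3 or 9 µM) were treated for 24 h in each of fifteen gene-edited reporter lines from A549, HepG2 and WPMY1 cells, then imaged live. After normalising live-cell features to solvent control wells, deviation was defined as ≥3 of 4 wells lying past the 95th percentile of control Euclidean distances. Reproducibility was defined as a median replicate Pearson correlation above the 95th percentile of non-replicates. Both had to hold for phenotypic activity.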

A549-CANX-COX4 [2] = experiment: as above
In short: as §1

A549-GM130-SQSTM1 [3] = experiment: as above
In short: as §1

A549-TP53BP1-CLTA [4] = experiment: as above
In short: as §1

A549-TUBA1B-RELA [5] = experiment: as above
In short: as §1

HepG2-ACTB-RAB5A = experiment: as above
In short: as §1

HepG2-CANX-COX4 = experiment: as above
In short: as §1

HepG2-GM130-SQSTM1 = experiment: as above
In short: as §1

HepG2-TP53BP1-CLTA = experiment: as above
In short: as §1

HepG2-TUBA1B-RELA = experiment: as above
In short: as §1

WPMY1-ACTB-RAB5A = experiment: as above
In short: as §1

WPMY1-CANX-COX4 = experiment: as above
In short: as §1

WPMY1-GM130-SQSTM1 = experiment: as above
In short: as §1

WPMY1-TP53BP1-CLTA = experiment: as above
In short: as §1

WPMY1-TUBA1B-RELA = experiment: as above
In short: as §1

A549-ACTB-RAB5A [6] = experiment: lowest phenotypically active concentration; higher = less potent
In short: as §1

A549-CANX-COX4 [7] = experiment: as above
In short: as §1

A549-GM130-SQSTM1 [8] = experiment: as above
In short: as §1

A549-TP53BP1-CLTA [9] = experiment: as above
In short: as §1

A549-TUBA1B-RELA [10] = experiment: as above
In short: as §1

Compound | phenotypically active (A549-ACTB-RAB5A [1]) | phenotypically active (A549-CANX-COX4 [2]) | phenotypically active (A549-GM130-SQSTM1 [3]) | phenotypically active (A549-TP53BP1-CLTA [4]) | phenotypically active (A549-TUBA1B-RELA [5]) | phenotypically active (HepG2-ACTB-RAB5A) | phenotypically active (HepG2-CANX-COX4) | phenotypically active (HepG2-GM130-SQSTM1) | phenotypically active (HepG2-TP53BP1-CLTA) | phenotypically active (HepG2-TUBA1B-RELA) | phenotypically active (WPMY1-ACTB-RAB5A) | phenotypically active (WPMY1-CANX-COX4) | phenotypically active (WPMY1-GM130-SQSTM1) | phenotypically active (WPMY1-TP53BP1-CLTA) | phenotypically active (WPMY1-TUBA1B-RELA) | lowest phenotypically active concentration (A549-ACTB-RAB5A [6]) | lowest phenotypically active concentration (A549-CANX-COX4 [7]) | lowest phenotypically active concentration (A549-GM130-SQSTM1 [8]) | lowest phenotypically active concentration (A549-TP53BP1-CLTA [9]) | lowest phenotypically active concentration (A549-TUBA1B-RELA [10])
NC(=S)N/N=C/c1coc2ccccc2c1=O | 0 (inactive) | 0 (inactive) | 0 (inactive) | 0 (inactive) | 0 (inactive) | 0 (inactive) | 0 (inactive) | 0 (inactive) | 0 (inactive) | 0 (inactive) | 0 (inactive) | 0 (inactive) | 0 (inactive) | 0 (inactive) | 0 (inactive) | – | – | – | – | –
C[C@]12CC[C@H]3[C@@H](CC[C@]4(O)C[C@@H](O)CC[C@]34C=O)[C@@]1(O)CC[C@@H]2C1=CC(=O)OC1 [Strophanthidin] | 1 (active) | 1 (active) | 1 (active) | 1 (active) | 1 (active) | 1 (active) | 1 (active) | 1 (active) | 1 (active) | 1 (active) | 1 (active) | 1 (active) | 1 (active) | 1 (active) | 1 (active) | ≤ 0.3 µM | ≤ 0.3 µM | ≤ 0.3 µM | ≤ 0.3 µM | ≤ 0.3 µM
COC[C@H]1OC(=O)c2coc3c2[C@@]1(C)C1=C(C3=O)[C@@H]2CCC(=O)[C@@]2(C)C[C@H]1OC(C)=O [wortmannin] | 1 (active) | 1 (active) | 1 (active) | 1 (active) | 1 (active) | 0 (inactive) | 0 (inactive) | 0 (inactive) | 0 (inactive) | 0 (inactive) | 0 (inactive) | 0 (inactive) | 0 (inactive) | 0 (inactive) | 0 (inactive) | 1 µM | 9 µM | 3 µM | 9 µM | 3 µM
CO[C@H](C)[C@](O)(C(=O)OCC1=CCN2CC[C@H](O)[C@@H]12)C(C)C [Heliotrine] | 0 (inactive) | 0 (inactive) | 0 (inactive) | 0 (inactive) | 0 (inactive) | 0 (inactive) | 0 (inactive) | 0 (inactive) | 0 (inactive) | 0 (inactive) | 0 (inactive) | 0 (inactive) | 0 (inactive) | 0 (inactive) | 0 (inactive) | – | – | – | – | –
Nc1ccncc1 [dalfampridine] | 0 (inactive) | 0 (inactive) | 0 (inactive) | 0 (inactive) | 0 (inactive) | 0 (inactive) | 0 (inactive) | 0 (inactive) | 0 (inactive) | 0 (inactive) | 0 (inactive) | 0 (inactive) | 0 (inactive) | 0 (inactive) | 0 (inactive) | – | – | – | – | –
CN1C(CC(O)c2ccccc2)CCCC1CC(O)c1ccccc1 (stereo not given) [Lobelanidine hydrochloride] | 0 (inactive) | 0 (inactive) | 0 (inactive) | 0 (inactive) | 0 (inactive) | 0 (inactive) | 0 (inactive) | 0 (inactive) | 0 (inactive) | 0 (inactive) | 0 (inactive) | 0 (inactive) | 0 (inactive) | 0 (inactive) | 0 (inactive) | – | – | – | – | –
CC(C)CC(N(C)C)C1(c2ccc(Cl)cc2)CCC1 (stereo not given) [sibutramine] | 0 (inactive) | 0 (inactive) | 0 (inactive) | 0 (inactive) | 0 (inactive) | 0 (inactive) | 0 (inactive) | 0 (inactive) | 0 (inactive) | 0 (inactive) | 0 (inactive) | 0 (inactive) | 0 (inactive) | 0 (inactive) | 0 (inactive) | – | – | – | – | –
COc1c2c(cc3c1OCO3)CC[N+](C)=C2 [Cotarnine chloride] | 0 (inactive) | 0 (inactive) | 0 (inactive) | 0 (inactive) | 0 (inactive) | 0 (inactive) | 0 (inactive) | 0 (inactive) | 0 (inactive) | 0 (inactive) | 0 (inactive) | 0 (inactive) | 0 (inactive) | 0 (inactive) | 0 (inactive) | – | – | – | – | –
C=C(C)[C@H]1CN[C@H](C(=O)O)[C@H]1CC(=O)O [Kainic acid] | 0 (inactive) | 0 (inactive) | 0 (inactive) | 0 (inactive) | 0 (inactive) | 0 (inactive) | 0 (inactive) | 0 (inactive) | 0 (inactive) | 0 (inactive) | 0 (inactive) | 0 (inactive) | 0 (inactive) | 0 (inactive) | 0 (inactive) | – | – | – | – | –
CC[C@H]1CN2CCc3cc(OC)c(OC)cc3[C@@H]2C[C@@H]1C[C@H]1NCCc2cc(OC)c(OC)cc21 [emetine] | 1 (active) | 1 (active) | 1 (active) | 1 (active) | 1 (active) | 1 (active) | 1 (active) | 1 (active) | 1 (active) | 1 (active) | 1 (active) | 1 (active) | 1 (active) | 1 (active) | 1 (active) | ≤ 0.3 µM | ≤ 0.3 µM | ≤ 0.3 µM | ≤ 0.3 µM | ≤ 0.3 µM
C#CCN(C)[C@H](C)Cc1ccccc1 [selegiline] | 0 (inactive) | 0 (inactive) | 0 (inactive) | 0 (inactive) | 0 (inactive) | 0 (inactive) | 0 (inactive) | 0 (inactive) | 0 (inactive) | 0 (inactive) | 0 (inactive) | 0 (inactive) | 0 (inactive) | 0 (inactive) | 0 (inactive) | – | – | – | – | –
